The nature of assay [1]: AP1 Signaling Pathway (AID 357; active = well fitted curve in either direction with a large enough effect, not every such curve was filed as active; also: % is scaled to controls: 0 for no effect and ±100 for the full control effect). As to conditions: ME-180 AP-1-bla reporter, EGF-induced, beta-lactamase ratio, 5 h; at 7.69 µM (top of the series) unless noted. The procedure, abridged: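 AP-1-bla ME-180 cells with beta-lactamase reporter under AP-1 response element, stimulated with EC50 EGF; compounds titrated, 5 hours at 37 degrees Celsius. CCF4 read at 460/530 nm ratio; positive and negative modulators judged by AC50.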

The target in assay [2] is Cytochrome P450 1A2 (Homo sapiens) (UniProt P05177). Briefly: p450-cyp1a2 (AID 410; calls by dose curve; also: potency is read from the fitted curve at half-maximal effect;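 as to activity change, negative = inhibition: -100% = full effect of reference inhibitor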). The procedure, abridged:
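20nM CYP1A2, 100uM Luciferin-ME (=Km), 100mM KPO4; cpd 10 min RT; +NADPH regen, 60 min RT; stop/detect 20 min; luminescence. Normalized to furafylline 57 uM = full inhibition.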

A short description of assay [3]: NFAT Signaling Pathway (AID 444; active = well fitted curve in either direction with a large enough effect, not every such curve was filed as active;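 also: carbachol stimulus at about its EC50 of 1 µM final; % is scaled to controls: 0 for no effect and ±100 for the full control effect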). The following applies: Jurkat NFAT-bla M1, carbachol, beta-lactamase ratio, 5 h; at 7.69 µM (top of the series) unless noted. The procedure, abridged:
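Jurkat cells carrying an NFAT-driven β-lactamase reporter and co-transfected muscarinic M1 receptor were treated with compound plus carbachol (1 uM final, an EC50 level) for 5 h at 37 °C. CCF4 loading followed for 1 h at RT; 460/530 nm ratio gave %activity.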

Assay [4] can be described thus: Stat Signaling Pathway (AID 446; active = well fitted curve in either direction with a large enough effect, not every such curve was filed as active;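 also: ME-180 cervical cancer cells given 40 pM IL-6 alongside compound; SIE-controlled beta-lactamase reporter measured as 460/530 nm FRET emission ratio; % is scaled to controls: 0 for no effect and ±100 for the full control effect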). As to conditions: ME-180 SIE beta-lactamase reporter, IL-6 stimulated, 5 h; at 7.69 µM (top of the series) unless noted. The procedure, abridged: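 Emission at 460 and 530 nm (excitation 405 nm) reports SIE-controlled beta-lactamase in ME-180 cells. Cells received compound with 40 pM IL-6 for 5 hrs at 37 C; data scaled between 300 pM IL-6 and 125 nM JAK-inhibitor controls.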

For assay [5], the target named is Glucocorticoid receptor (Homo sapiens) (UniProt P04150). In words: GR-GFP Redistribution (AID 450;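 active = compounds whose dose series gives a full or clear partial fitted curve of increased nuclear translocation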; also: potency is read from the fitted curve at half-maximal effect). As to conditions: U2OS GR-GFP nuclear translocation, laser cytometry, 2 h.
The target is the same in assay [6]. In words: GR-EFC Redistribution (AID 451; calls by dose curve; also: potency is read from the fitted curve at half-maximal effect). The following applies: CHO-K1 GR-EFC translocation, beta-gal luminescence, 2 h. The procedure, abridged:
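CHO-K1 cells stably expressing nuclear-localized β-gal enzyme acceptor and GR fused C-terminally to the enzyme donor fragment; ligand-driven nuclear translocation restores β-gal by complementation. Compounds titrated up to 46 uM final, 2 h at 37 °C; luminescence read.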

Assay [7] deals with Mitogen-activated protein kinase 10 (Mus musculus) (UniProt Q61831). In words: JNK3 AlphaScreen Assay (AID 530; active = well fitted curve in either direction with a large enough effect, not every such curve was filed as active;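 also: kinase came from lysate of stimulated human HepG2 cells; signal reports phosphorylation of biotinylated GST-cJun 1-79 at Ser73 with 10 µM ATP; % is scaled to controls: 0 for no effect and ±100 for the full control effect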). The procedure, abridged: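 Biotinylated GST-cJun(1-79) served as substrate for JNK3 in HepG2 lysates stimulated with IL-1beta and TNF-alpha. ATP was 10 uM final, pH 7.6. Ser73 phosphorylation was quantified by AlphaScreen (680 nm excitation).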
On the technique in general: Bead proximity is the source of the signal in Alpha formats.

For assay [8], the target named is Cytochrome P450 3A4 (Homo sapiens) (UniProt P08684). Briefly: qHTS Assay for Activators of Cytochrome P450 3A4 (AID 885). Also: nearly all actives have a fitted effect of over 65% in size. The procedure, abridged:
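Activators are scored by enhanced luminescence from CYP3A4 conversion of luciferin-PPXE (25uM, equal to KM) to luciferin, after 60 min at RT with an NADPH-regenerating system.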
(qHTS replaces the single test concentration by a dilution series.)

Assay [9] in a line: qHTS Assay for Identification of Small Molecule Agonists for Hypoxia Response Element Signaling Pathway (AID 914; active = well fitted activation curve with a large enough effect in the signal ratio, with a control signal flat, not every such curve was filed as active; the % refers to the signal ratio; also: potency is read from the fitted curve at half-maximal effect; as to activation: % of control where 0% means no effect). The following applies: ME-180 (cervical carcinoma) HRE-bla reporter, beta-lactamase ratio, CoCl2, 17 h; activation: hits give high values. The procedure, abridged:
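Read-out: CCF4 FRET ratio of 460nm to 530nm emission (excitation 405nm) after 2.5 hours at room temperature, taken from HRE-bla ME-180 cells that had been exposed to compound and EC50 CoCl2 for 17 hours.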

Assay [10] has as its target Dual specificity protein kinase CLK4 (Homo sapiens) (UniProt Q9HAZ1). Briefly: qHTS Assay for Inhibitors of CDC-like Kinase 4 (Kinase-Glo Assay) (AID 1770). Also: nearly all actives have a fitted effect of over 65% in size. Also: potency is read from the fitted curve at half-maximal effect. The procedure, abridged:
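25 nM Clk4 with 100 uM RS repeat peptide and 1 uM ATP (final) in Tris pH7.5, 10 mM MgCl2, 4.5 h at room temperature. Remaining ATP measured by Kinase-Glo luciferase luminescence.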

Assay [11] has the same target. In words: qHTS Assay for Inhibitors of CDC-like Kinase 4 (ADP-Glo Assay) (AID 1771). Also: nearly all actives have a fitted effect of over 70% in size. Also: potency is read from the fitted curve at half-maximal effect. The procedure, abridged:
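25 nM Clk4, 100 uM RS peptide, 1 uM ATP (final); 2 mM MgCl2, 0.5 mM EGTA, 2.5 mM DTT, 0.01% Triton X-100; 1 hr RT. ADP-Glo readout: ATP depletion 45 min, conversion/luciferase 30 min, luminescence.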

Assay [12] has the same target. In words: qHTS Assay for Inhibitors of CDC-like Kinase 4 (ADP-FP Assay) (AID 1795).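 Also: recombinant human CLK4 phosphorylating RS repeat peptide at 1 µM ATP; % is scaled to controls: 0 for no effect and ±100 for the full control effect; nearly all actives have a fitted effect of over 60% in size.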 The procedure, abridged:
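Recombinant Clk4 (6.25 nM) phosphorylated 100 uM RS repeat peptide with 1 uM ATP in 25 mM Tris pH 7.5, 10 mM MgCl2, 0.5 mM EGTA, 2.5 mM DTT, 0.01% Triton X-100 for 1 h. ADP was detected by Transcreener ADP2 competitive fluorescence polarization after 30 min at room temperature.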

The nature of assay [13]: Primary qHTS for small molecule stabilizers of the endoplasmic reticulum resident proteome: Secreted ER Calcium Modulated Protein (SERCaMP) assay (AID 1508630). Also: % is scaled to controls: 0 for no effect and ±100 for the full control effect. The procedure, abridged: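 The SH-SY5Y reporter protocol was run at 3 concentrations up to 38.3 uM (primary) or 11 concentrations (follow-up): 16 h compound, 100 nM thapsigargin for 4 h, then extracellular luciferase luminescence.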

In assay [14] the target is 3',5'-cyclic-AMP phosphodiesterase 4B (Homo sapiens) (UniProt Q07343). In words: qHTS Assay for Inhibitors of PDE-IV (AID 607; active = well fitted activation curve with a large enough effect in the main read-out, with a control signal flat, not every such curve was filed as active; also: % of control where 0% means no effect). The procedure, abridged: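 The readout is membrane depolarisation from a cAMP-sensing CNG channel, detected with a potential dye at ex 535/em 590. Cells were HEK293-derived (endogenous PDE-IV) at 1000 cells/well, titrated up to 22.9 uM final.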

The target in assay [15] is Ubiquitin carboxyl-terminal hydrolase 1 (Homo sapiens) (UniProt O94782). Briefly: Inhibitors of USP1/UAF1: Pilot qHTS (AID 504865).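 Also: rhodamine fluorescence freed from ubiquitin-rhodamine substrate followed over time; top concentration of the series differs between compounds; % is scaled to controls: 0 for no effect and ±100 for the full control effect; nearly all actives have a fitted effect of over 35% in size.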 The procedure, abridged: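 USP1/UAF1 complex at 1 nM preincubated 15 min at room temperature with compound, then Ub-Rho substrate added at 150 nM final. Fluorescence (480/540 nm) read kinetically in 50 mM HEPES pH 7.8, 0.5 mM EDTA, 1 mM TCEP, 0.1 mg/ml BSA, 0.01% Tween-20.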

The target in assay [16] is Lysosomal acid glucosylceramidase (Homo sapiens) (UniProt P04062). Briefly: Glucocerebrosidase-p2 (AID 348; in the data active = potency below about 10 µM; also: potency is read from the fitted curve at half-maximal effect). As to conditions: purified GBA, blue fluorogenic substrate, 40 min. The procedure, abridged: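 Normal human glucocerebrosidase (0.2 nM) with blue fluorogenic substrate (80 uM final) in citrate/phosphate pH 5.9 with 10mM sodium taurocholate, 0.01% tween-20; 40 min RT, NaOH/glycine stop; fluorescence Ex 365/Em 440; AC50 from a titration from 0.6 nM upwards.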

In assay [17] the target is Cytochrome P450 3A4 (Homo sapiens) (UniProt P08684). In words: qHTS Assay for Inhibitors and Substrates of Cytochrome P450 3A4 (AID 884). Also: potency is read from the fitted curve at half-maximal effect; nearly all actives have a fitted effect of over 50% in size. The procedure, abridged:
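Luminescent readout of luciferin produced by CYP3A4 (20 nM) dealkylation of Luciferin-PPXE, 25 uM (its KM). NADPH-driven reaction ran 60 min at RT after 10 min compound preincubation; data scaled to 57 uM ketoconazole as 100% inhibition.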

Unmarked numbers belong to inactive results. Results filed as inconclusive are left out. Active and inactive are the calls of the source. Unless noted, calls follow the shape of the dose curve; as a rule, active = well fitted curve in the direction sought with a large enough effect; inconclusive = small, poorly fitted or top-dose-only effect, or another doubt; inactive = no such curve, though single readings can be large; an effect the other way counts as inactive or inconclusive.

Sequence of Dual specificity protein kinase CLK4 (Homo sapiens) (Q9HAZ1 whole entry, looked up): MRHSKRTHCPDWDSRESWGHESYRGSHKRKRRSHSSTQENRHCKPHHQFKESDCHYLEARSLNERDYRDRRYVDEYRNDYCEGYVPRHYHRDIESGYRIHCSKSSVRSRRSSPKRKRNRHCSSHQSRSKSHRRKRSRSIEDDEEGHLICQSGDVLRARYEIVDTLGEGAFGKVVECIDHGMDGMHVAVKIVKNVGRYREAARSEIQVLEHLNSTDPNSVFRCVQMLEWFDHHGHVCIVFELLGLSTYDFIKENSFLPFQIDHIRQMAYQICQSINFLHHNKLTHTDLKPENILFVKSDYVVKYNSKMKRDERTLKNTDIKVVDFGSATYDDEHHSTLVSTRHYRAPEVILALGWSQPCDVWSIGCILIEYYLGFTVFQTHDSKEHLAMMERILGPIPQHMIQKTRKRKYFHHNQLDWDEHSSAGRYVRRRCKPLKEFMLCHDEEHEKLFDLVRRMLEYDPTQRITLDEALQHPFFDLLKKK
Sequence of Glucocorticoid receptor (Homo sapiens) (P04150 whole entry, looked up): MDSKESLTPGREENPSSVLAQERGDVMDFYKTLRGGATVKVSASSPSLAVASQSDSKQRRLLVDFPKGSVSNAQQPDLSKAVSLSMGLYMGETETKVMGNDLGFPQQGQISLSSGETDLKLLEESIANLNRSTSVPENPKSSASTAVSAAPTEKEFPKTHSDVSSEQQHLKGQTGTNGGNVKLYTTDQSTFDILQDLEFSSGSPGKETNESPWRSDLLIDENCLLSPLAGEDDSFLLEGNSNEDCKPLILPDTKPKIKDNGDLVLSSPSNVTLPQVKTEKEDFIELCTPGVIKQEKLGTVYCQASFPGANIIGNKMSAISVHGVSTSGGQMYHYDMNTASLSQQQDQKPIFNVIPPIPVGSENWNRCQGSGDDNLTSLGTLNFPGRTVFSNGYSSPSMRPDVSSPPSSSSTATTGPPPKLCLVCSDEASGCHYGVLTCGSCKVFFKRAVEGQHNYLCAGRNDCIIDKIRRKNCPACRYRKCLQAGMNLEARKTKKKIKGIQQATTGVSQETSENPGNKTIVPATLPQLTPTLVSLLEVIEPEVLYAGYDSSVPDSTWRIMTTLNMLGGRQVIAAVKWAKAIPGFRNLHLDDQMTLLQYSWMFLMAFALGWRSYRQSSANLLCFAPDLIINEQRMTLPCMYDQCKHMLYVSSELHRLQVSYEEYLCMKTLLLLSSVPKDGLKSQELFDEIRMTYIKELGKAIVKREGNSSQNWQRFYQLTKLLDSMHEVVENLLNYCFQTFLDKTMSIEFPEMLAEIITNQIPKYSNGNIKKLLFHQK
Sequence of Lysosomal acid glucosylceramidase (Homo sapiens) (P04062 whole entry, looked up): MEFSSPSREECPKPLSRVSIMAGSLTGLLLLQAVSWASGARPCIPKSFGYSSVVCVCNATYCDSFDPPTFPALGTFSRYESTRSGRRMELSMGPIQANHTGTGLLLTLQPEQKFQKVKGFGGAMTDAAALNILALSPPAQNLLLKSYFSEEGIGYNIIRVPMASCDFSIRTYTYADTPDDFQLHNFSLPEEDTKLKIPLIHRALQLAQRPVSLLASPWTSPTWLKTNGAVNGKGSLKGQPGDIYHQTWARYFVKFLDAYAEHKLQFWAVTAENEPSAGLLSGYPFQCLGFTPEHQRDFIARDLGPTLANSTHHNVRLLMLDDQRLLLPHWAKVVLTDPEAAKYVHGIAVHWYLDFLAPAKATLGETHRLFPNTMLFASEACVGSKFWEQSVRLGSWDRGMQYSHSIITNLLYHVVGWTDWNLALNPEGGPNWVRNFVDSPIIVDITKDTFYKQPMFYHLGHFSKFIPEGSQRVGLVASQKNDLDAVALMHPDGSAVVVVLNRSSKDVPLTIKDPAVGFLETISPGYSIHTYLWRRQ
Sequence of Ubiquitin carboxyl-terminal hydrolase 1 (Homo sapiens) (O94782 whole entry, looked up): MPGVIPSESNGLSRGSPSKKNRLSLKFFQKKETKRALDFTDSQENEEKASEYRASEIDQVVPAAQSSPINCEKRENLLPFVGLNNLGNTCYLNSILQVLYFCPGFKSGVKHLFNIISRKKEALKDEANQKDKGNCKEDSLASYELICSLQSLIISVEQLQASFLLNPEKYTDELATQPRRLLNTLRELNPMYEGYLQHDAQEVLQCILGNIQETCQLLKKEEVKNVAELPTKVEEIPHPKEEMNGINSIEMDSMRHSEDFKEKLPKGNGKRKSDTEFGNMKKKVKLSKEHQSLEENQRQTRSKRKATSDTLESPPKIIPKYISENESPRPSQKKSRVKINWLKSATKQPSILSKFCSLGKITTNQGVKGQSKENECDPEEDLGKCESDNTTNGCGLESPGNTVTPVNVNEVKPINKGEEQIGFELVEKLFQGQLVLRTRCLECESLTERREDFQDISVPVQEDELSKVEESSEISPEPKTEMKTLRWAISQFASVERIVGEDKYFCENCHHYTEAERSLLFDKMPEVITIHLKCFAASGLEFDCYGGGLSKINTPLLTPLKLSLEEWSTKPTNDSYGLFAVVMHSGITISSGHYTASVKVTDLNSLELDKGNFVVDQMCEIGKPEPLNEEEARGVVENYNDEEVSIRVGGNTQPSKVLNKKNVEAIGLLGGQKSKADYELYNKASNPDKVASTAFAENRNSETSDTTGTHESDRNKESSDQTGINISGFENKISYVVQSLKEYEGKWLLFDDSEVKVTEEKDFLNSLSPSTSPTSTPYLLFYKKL
Sequence of Cytochrome P450 1A2 (Homo sapiens) (P05177 whole entry, looked up): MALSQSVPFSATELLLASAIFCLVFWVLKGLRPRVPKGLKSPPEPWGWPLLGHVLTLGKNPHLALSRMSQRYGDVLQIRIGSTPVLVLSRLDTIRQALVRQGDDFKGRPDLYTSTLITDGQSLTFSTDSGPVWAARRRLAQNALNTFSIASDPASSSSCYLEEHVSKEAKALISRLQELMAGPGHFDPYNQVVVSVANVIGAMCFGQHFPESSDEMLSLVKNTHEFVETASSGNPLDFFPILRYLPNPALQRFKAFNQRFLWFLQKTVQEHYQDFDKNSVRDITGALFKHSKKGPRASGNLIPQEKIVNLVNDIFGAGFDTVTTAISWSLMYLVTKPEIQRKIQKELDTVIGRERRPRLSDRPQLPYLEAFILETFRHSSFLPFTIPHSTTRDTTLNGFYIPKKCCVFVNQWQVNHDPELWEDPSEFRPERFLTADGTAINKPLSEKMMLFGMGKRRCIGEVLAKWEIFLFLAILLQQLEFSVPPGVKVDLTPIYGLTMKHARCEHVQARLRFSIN
Sequence of Cytochrome P450 3A4 (Homo sapiens) (P08684 whole entry, looked up): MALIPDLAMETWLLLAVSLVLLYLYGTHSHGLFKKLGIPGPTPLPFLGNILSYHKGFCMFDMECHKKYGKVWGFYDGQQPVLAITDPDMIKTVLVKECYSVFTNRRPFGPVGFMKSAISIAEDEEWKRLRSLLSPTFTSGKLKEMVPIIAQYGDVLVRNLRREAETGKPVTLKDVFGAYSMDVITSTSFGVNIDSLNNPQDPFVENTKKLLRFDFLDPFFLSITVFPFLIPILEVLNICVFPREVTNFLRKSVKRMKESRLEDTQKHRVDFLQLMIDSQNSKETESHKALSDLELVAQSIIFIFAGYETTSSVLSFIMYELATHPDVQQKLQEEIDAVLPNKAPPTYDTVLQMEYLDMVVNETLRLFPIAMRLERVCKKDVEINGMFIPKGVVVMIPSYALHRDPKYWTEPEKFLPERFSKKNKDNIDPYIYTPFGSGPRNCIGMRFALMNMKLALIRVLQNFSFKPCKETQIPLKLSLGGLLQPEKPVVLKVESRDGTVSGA
Sequence of 3',5'-cyclic-AMP phosphodiesterase 4B (Homo sapiens) (Q07343 whole entry, looked up): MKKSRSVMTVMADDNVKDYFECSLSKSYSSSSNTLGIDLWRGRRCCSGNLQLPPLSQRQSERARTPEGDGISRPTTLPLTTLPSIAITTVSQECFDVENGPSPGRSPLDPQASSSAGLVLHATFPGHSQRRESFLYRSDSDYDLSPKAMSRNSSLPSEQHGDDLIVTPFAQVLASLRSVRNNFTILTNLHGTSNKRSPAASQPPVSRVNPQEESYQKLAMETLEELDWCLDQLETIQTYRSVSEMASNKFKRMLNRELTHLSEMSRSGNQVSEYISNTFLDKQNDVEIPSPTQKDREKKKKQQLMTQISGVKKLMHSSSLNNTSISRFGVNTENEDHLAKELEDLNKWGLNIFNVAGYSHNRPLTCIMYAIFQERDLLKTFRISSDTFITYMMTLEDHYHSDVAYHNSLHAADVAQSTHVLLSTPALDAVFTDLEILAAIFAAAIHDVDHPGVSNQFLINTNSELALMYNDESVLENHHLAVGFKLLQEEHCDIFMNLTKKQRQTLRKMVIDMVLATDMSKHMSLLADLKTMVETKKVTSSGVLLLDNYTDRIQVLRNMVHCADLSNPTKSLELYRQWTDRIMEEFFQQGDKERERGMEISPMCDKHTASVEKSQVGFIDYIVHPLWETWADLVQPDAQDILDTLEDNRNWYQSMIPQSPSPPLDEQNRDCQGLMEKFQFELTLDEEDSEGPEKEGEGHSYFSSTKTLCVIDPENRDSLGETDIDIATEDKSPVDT

Regarding `Cc1cccc(CNc2ccnc(-c3ccccc3C(F)(F)F)n2)c1`, the figures for the activity change, negative = inhibition in [1] and in [3] were -10.1% and 1.23%, respectively. Further, the figures for the Potency in assay [2], in assay [5] and in assay [6] were 6.31 µM (active), over 46 µM and over 46 µM, respectively. Besides, in assay [4], the activity, negative = inhibition was 5.48%. The Potency entry in assay [7], in assay [8], in assay [10], in assay [11] and in assay [12] was “inactive” throughout. Besides, the activation in assay [9] was -2.48%. In assay [13], the outcome was inactive.
On to `COCCn1c(=O)c(-c2ccc(Cl)cc2)nc2cnc(N(C)C)nc21`, for which the activity change, negative = inhibition in [1] was -3.17%; in [3] it was -3.15%. Besides, the Potency in assay [2] was 1 µM (active); in assay [5], over 9.22 µM; in assay [6] it was over 46 µM. Besides, the Potency entry in assay [14], in assay [10], in assay [11], in assay [12] and in assay [15] was “inactive” each time. In addition, the outcome in [13] was inactive.
`CCNc1ncc2nc(-c3cccs3)c(=O)n(CCc3ccccc3)c2n1`: the Potency is 10 µM (active) in assay [2], over 9.22 µM in [5], over 46 µM in assay [6] and 1 µM (active) in assay [9]. The activity, negative = inhibition in [4] is 98% [activator] (active). Further, the Potency result in [7], in assay [8], in assay [10], in [11], in assay [12] and in [15] was “inactive” each time. The result in assay [13] was inactive.
In the case of `Cn1c(=O)c(-c2cc(F)cc(F)c2)nc2cnc(N3CCNCC3)nc21`, the Potency in assay [5] is over 9.22 µM; in assay [6], over 46 µM. The Potency entry in assay [7], in assay [14], in assay [8], in assay [10], in assay [11] and in assay [12] was “inactive” in each case. Also, the Potency entry in [15] is “inactive”. Besides, the outcome in [13] was inactive.
In the case of `Cc1cnc(CNc2cc(-c3ccc(C(=O)N(C)C)cc3)ncn2)cn1`, the Potency in assay [16] was over 11.4 µM; in assay [5], over 46 µM; in [6], over 46 µM; in [10], 12.6 µM (active); in assay [11], 14.1 µM (active). The results for the activity change, negative = inhibition in [1] and in [3] were 19.2% and 15.2%, respectively. Also, the Potency result in assay [2], in assay [7], in assay [14] and in assay [15] was “inactive” each time. The activity, negative = inhibition in [4] was 6.75%. Besides, in assay [13], the result was inactive.
On to `COc1ccc2[nH]cc(CCNc3cc(-c4ccc(C(=O)N(C)C)cc4)ncn3)c2c1`, for which the Potency is over 11.4 µM in [16]; 20 µM (active) in assay [2]; over 46 µM in assay [5]; over 46 µM in [6]; 6.31 µM (active) in assay [17]; 10 µM (active) in assay [10]. Besides, in assay [11], the Potency was 10 µM (active). Further, the activity change, negative = inhibition was -10.4% in assay [1] and 0.0562% in assay [3]. In assay [4], the activity, negative = inhibition is -10.6%. Also, the Potency entry in assay [7], in assay [14], in assay [8] and in assay [15] was “inactive” throughout. Besides, the outcome in assay [13] was inactive.
For `O=c1c(-c2cccc(Cl)c2)nc2cncnc2n1C1CC1`, the Potency in assay [16] is over 11.4 µM; in [2] it was 0.631 µM (active); in [5], over 9.22 µM; in [6], over 46 µM. Further, the activity change, negative = inhibition in assay [1] is -20.9%; in [3] it was -7.65%. For the same compound, the activity, negative = inhibition in assay [4] was -4.14%. For the same compound, the Potency entry in assay [7], in [14], in assay [8], in assay [10], in assay [11] and in assay [15] was “inactive” throughout. In assay [13], the outcome was inactive.

These data come from PubChem BioAssay (NCATS).
